About 760 (36%) of roughly 2,100 compounds were called active.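 Rule for the calls: active = thallium-flux fluorescence traces judged by eye to show enhanced or reduced glutamate response, manual score 1 or -1, so both directions (some results past the limit were not filed as active); inactive = the rest, including fluorescent or raised-baseline compounds.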 The list is a sample of the results.
Test: non-GIRK thallium flux modulation in mGlu8 cells, confirmation, counter-screen for GIRK activator project, cell-based, HEK-293 rmGlu8, no GIRK (AID 623868);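 note: extra codes mark interference with 3 for fluorescent and 4 for baseline rise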
Conditions: thallium flux fluorescence, at 10 µM, actives lie on both sides, codes: 1 enhancer, -1 blocker, 0 none, thallium stimulus containing EC20 glutamate

SMILES	manual score
COc1ccc(N2CCCn3c2nc2c3c(=O)n(Cc3ccccc3F)c(=O)n2C)c(OC)c1	-1 (active)
COc1ccccc1C(c1nnnn1CCc1ccccc1)N1CCCCCC1 (stereo not drawn)	0 (inactive)
O=C(NC(=S)N(CCCCO)C1CCCCC1)c1sc2ccccc2c1Cl	1 (active)
Cn1c(-c2sc3ccccc3c2Cl)n[nH]c1=S	1 (active)
Cc1cc(C)n(CC(=O)O)n1	0 (inactive)
CCC1Oc2ccc(C)cc2N(CC(=O)N(Cc2ccc(C)o2)C2CCCC2)C1=O (stereo not drawn)	0 (inactive)
COC(=O)c1ccc(NC(=O)CSc2nnc(COc3ccccc3)n2C)cc1	3 (inactive)
COc1ccc(/C=C2\N=C(SC)NC2=O)cc1	1 (active)
CCOC(=O)CSc1nnc(-c2ccccc2OC)o1	-1 (active)
COc1ccc(/C=C2\C(=O)NC(=S)N2C(=O)c2ccc(F)cc2)cc1	1 (active)
S=C(NCc1ccc(Cl)cc1Cl)Nc1ccccc1	0 (inactive)
Cn1c(CNc2nc3ccccc3n2CCN2CCCCC2)nc2ccccc21	0 (inactive)
CCC(=O)N1CCN(c2ccccc2NC(=O)COc2cccc(C)c2)CC1	-1 (active)
CCCN(CC1CC1)C(=S)Nc1ccc(Oc2ccccc2)cc1	0 (inactive)
CC(C)c1nc(=S)n(-c2ccccc2)[nH]1	1 (active)
CC1Cc2ccccc2N1C(=S)NC(=O)c1ccc(Cl)cc1Cl (stereo not drawn)	1 (active)
CC(CCc1ccccc1)NC(=O)N1CCOCC1 (stereo not drawn)	0 (inactive)
Cc1ccccc1C(=O)NC(=S)NCCc1ccccc1	0 (inactive)
Cc1cccc(C(=O)NNC(=O)C(=O)NC(C)(C)C)c1	1 (active)
C/C(=N\NC(=S)NCCc1ccccc1)c1ccc(C)cc1	0 (inactive)
O=C(NC(=S)N1CCN(Cc2ccc3c(c2)OCO3)CC1)c1ccc(Cl)cc1	1 (active)
Cc1oncc1C(=S)Nc1ccccc1	0 (inactive)
CCn1c(SCc2nc(-c3ccccc3)no2)nc2ccccc21	0 (inactive)
O=C(Nc1ccccc1N1CCCCC1)c1ccccc1F	0 (inactive)
NC(=O)CSc1ncnc2c1cnn2Cc1ccccc1	0 (inactive)

SMILES	manual score
CCCCNC(=S)NC(=O)c1ccc([N+](=O)[O-])cc1	1 (active)
COc1ccccc1OCC(=O)Nc1sc2c(c1C(=O)NCC1CCCO1)CCC2 (stereo not drawn)	0 (inactive)
CCc1ccc(/C=C/C(=O)C2C(=O)c3ccccc3C2=O)cc1	1 (active)
CC(/C=N/n1c(-c2ccco2)n[nH]c1=S)=C\c1ccccc1	1 (active)
O=C(NC(=S)N1CCN(c2ccc(Cl)cc2[N+](=O)[O-])CC1)c1cccs1	1 (active)
Cc1ccccc1C(=O)Nc1ccc2nc3n(c(=O)c2c1)CCC3	0 (inactive)
O=C(NC(=S)NCc1ccc(-c2nc3ccccc3s2)cc1)c1ccco1	1 (active)
CC1=C(C(=O)OCC2CCCO2)C(c2ccc(C)o2)C2=C(CC(c3ccc(F)cc3)CC2=O)N1 (stereo not drawn)	-1 (active)
Cc1cccc(S(=O)(=O)NC(Cc2c[nH]c3ccccc23)C(=O)O)c1 (stereo not drawn)	0 (inactive)
Cc1sc2nc(C3CC3)nc(SCC(=O)N3CC(=O)Nc4ccccc43)c2c1C	1 (active)
COc1ccc(C(=O)NC(=S)NC(C)C)cc1Br	0.5 (inactive)
CCOc1ccc(NC(=O)CCC(=O)c2ccc(-c3ccccc3)cc2)cc1	0 (inactive)
COc1ccc(N(CC(=O)NCCSc2ccccn2)S(C)(=O)=O)cc1Cl	0 (inactive)
CCn1c(-c2ccc(-c3ccccc3)cc2)c[nH]c1=S	0 (inactive)
Cc1ccc2nc(-c3ccc(O)cc3)c(Nc3ccc4c(c3)OCCO4)n2c1	-1 (active)
Cc1ccc2c(Cl)cc(Cl)c(OCC(=O)NCc3ccco3)c2n1	1 (active)
Nc1sccc1C(=O)c1ccccc1	0 (inactive)
CCn1c(SCC(=O)NC(=O)NCc2ccco2)nc2sc(C)c(C)c2c1=O	1 (active)
Cc1ccc(-c2[nH]nc3c2C(c2ccoc2)C(C#N)=C(N)O3)cc1C (stereo not drawn)	0 (inactive)
O=C1c2ccccc2C(=O)N1Nc1ccccc1	0 (inactive)
O=C(NC(=S)N1CCN(c2ccc(Cl)cc2[N+](=O)[O-])CC1)c1ccco1	1 (active)
COc1ccccc1NC(=O)C(=O)NNC(=O)c1ccco1	1 (active)
Cc1cnc(NC(=O)COc2ccccc2Cl)s1	0 (inactive)
COc1cccc(NC(=O)COc2ccc(C)cc2)c1	0 (inactive)
CN(C)S(=O)(=O)c1ccc(C(=O)Nc2nnc(-c3ccc4c(c3)CCCC4)o2)cc1	0 (inactive)

SMILES	manual score
CCC(C)NC(=O)c1ccccc1NC(=O)Nc1ccccc1 (stereo not drawn)	0.5 (inactive)
CCOC(=O)C1=C(NC(=S)NC(=O)c2ccccc2)c2ccccc2CC1(C)C	0 (inactive)
CN(c1ccccc1)S(=O)(=O)c1ccc(NC(=S)NC(=O)c2ccccc2)cc1	0 (inactive)
CN1CCN(CC(=O)N2c3ccccc3C(C)(c3ccc(Cl)cc3)CC2(C)C)CC1 (stereo not drawn)	0 (inactive)
CCOc1cc(C2NN=C(c3ccc(C)cc3)S2)ccc1O (stereo not drawn)	1 (active)
CC(C)n1c(NCc2c[nH]c3ccccc23)nc2ccccc21	0 (inactive)
CCNC(=O)NC(=O)COC(=O)CCCSc1nc2ccccc2[nH]1	0 (inactive)
S=c1[nH]nc(-c2ccc(Br)o2)n1Cc1ccccc1	1 (active)
O=c1c2ccccc2nc(-c2ccccc2)n1/N=C/c1ccc([N+](=O)[O-])cc1	0 (inactive)
CCn1c(SCC(=O)c2cc(C)n(CC3CCCO3)c2C)nc2ccccc21 (stereo not drawn)	0 (inactive)
Nc1nnc(C(=O)c2ccccc2N)s1	0 (inactive)
CCCc1nc2ccccc2c(=O)n1/N=C/c1c(C)[nH]n(-c2ccc(C)cc2)c1=O	1 (active)
COC(=O)c1sc(NC(=S)NC(=O)c2ccccc2)nc1C	1 (active)
CC(C)c1nc(=S)c2ccccc2[nH]1	1 (active)
COc1cccc(NC(=S)N/N=C2/CCCCc3ccccc32)c1	1 (active)
CCCc1nnc2n1N=C(c1ccc(OC)c(OC)c1)CS2	-0.5 (inactive)
CCOC(=O)/C(=C\C=C1/Sc2cc(OCC)c(OCC)cc2N1CC)C(C)=O	3 (inactive)
O=C(NC(=S)Nc1ccc(N2CCOCC2)cc1)c1ccco1	1 (active)
O=C(Nc1cc(Cl)ccc1Oc1ccccc1)c1ccccc1F	0 (inactive)
Clc1ccc2[nH]c3c(NCC4CCCO4)ncnc3c2c1 (stereo not drawn)	0 (inactive)
O=C1CC(c2ccncc2)c2cc3c(cc2N1)OCCO3 (stereo not drawn)	0 (inactive)
CCOC(=O)Cc1csc(NC(=S)NC(=O)c2ccccc2C)n1	1 (active)
O=C(NCCCn1ccnc1)Nc1ccc(Cl)c(Cl)c1	0 (inactive)

Reference: PubChem BioAssay AID623868 (Vanderbilt High Throughput Screening Facility, 2012)
